# Reference: PubChem BioAssay (NCATS)
# Unmarked numbers belong to inactive results. How the calls were made is not given here.
# System: HIV-1 nucleocapsid protein NCp7 (binding to TG oligonucleotide)
# Assay: HIV Nucleocapsid (AID 346);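 further: potency is for inhibitors that block NC binding and lower polarization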
# Conditions: HIV-1 NC / fluorescein-TGTGTGTG probe, fluorescence polarization
# Procedure: NCGC Assay Overview: HIV-1 nucleocapsid protein (HIV-1 NC) is a small (6.5 kDa) basic zinc-finger protein which participates in packaging of viral genomic RNA. The spacing and metal-chelating residues (3 Cys, 1 His) of the Cys-X2-Cys-X4-His-X4-Cys Zn fingers are conserved among all known retroviruses (J. Med. Chem. 1998, 41, 1371-1381). HIV-1 NC was assayed for its binding to the consensus sequence single-stranded 5'-TGTGTGTG. […] High salt was included to increase the stringency of binding and inhibitor screen. Reducing agents and zinc were present to stabilize the nucleocapsid zinc-finger protein.
# NCGC Assay Protocol Summary: Buffer. Hepes pH 7.5, 250mM NaCl, 1uM ZnCl2. 0.004% polyethylene glycol 20000. TCEP (100 uM) and 2-Mercaptoethanol (5 mM), added fresh the day of the experiment. Reagents/Controls. 10 nM TG4xF only in columns 3 and 4 as negative control. 10 nM TG4xF/100 nM HIV-1 NC in columns 1, 2, 5-48. Titration of control compound NSC-13778 (from 20 mM, then 1:2) pin-transferred to column 2. Assay Steps. Two uL of reagents were dispensed to 1536-well Kalypsys black plates. The plates were centrifuged for 1 min at 1000 rpm. Compounds and controls (20 nL) were transferred via Kalypsys PinTool. The plates were incubated for 1 hr at room temperature, and then read on ViewLux (Perkin-Elmer). High-throughput CCD imager using fluorescein polarization filter set and 45 seconds exposure time.
# Potency means the concentration at half of the fitted maximal effect.
row,SMILES,Potency
1,O=c1cnc2cnc(N3CCOCC3)nc2n1CCc1ccccc1,> 20 µM
2,COc1ccc(-c2nc3cnc(N4CCNCC4)nc3n(C3CC3)c2=O)cc1,> 20 µM
3,COCCn1c(=O)c(-c2cccs2)nc2cnc(N3CCNCC3)nc21,13 µM
4,COc1ncc2ncc(=O)n(CCc3ccccc3)c2n1,> 20 µM
5,COc1ccc(Oc2ncc3ncc(=O)n(CCc4ccccc4)c3n2)cc1,> 20 µM
6,N#CCCn1c(=O)cnc2cnc(OCc3ccccc3)nc21,> 20 µM
7,O=S(=O)(c1ccccc1)N1CCC[C@@]2(CCN(Cc3cc(C(F)(F)F)cc(C(F)(F)F)c3)C2)C1,> 20 µM
8,COc1ccc(CNc2ccnc(-c3ccccc3CN(C)C)n2)c(OC)c1,> 20 µM
9,CC(C)NC(=O)N1CC2(CCN(C(=O)c3cccn3C)CC2)C1,> 20 µM
10,COc1ccccc1CN1CCC2(CC1)CCN(C(=O)c1cc(C(F)(F)F)cc(C(F)(F)F)c1)CC2,> 20 µM
11,COCCn1c(=O)c(CCc2ccccc2)nc2cncnc21,> 20 µM
12,Cc1cnc(CNc2ncnc3ccc(-c4ccccc4C)cc23)cn1,> 20 µM
13,COc1cccc(Nc2ncc3nc(-c4ccc(F)cc4)c(=O)n(C)c3n2)c1,> 4 µM
14,COc1ncc2nc(-c3cc(F)cc(F)c3)c(=O)n(C[C@H]3CCCO3)c2n1,> 20 µM
15,COCCn1c(=O)c(C)nc2cnc(N3CCOCC3)nc21,> 20 µM
16,COc1cccc(Nc2ncc3nc(C)c(=O)n(CCC#N)c3n2)c1,> 20 µM
17,Fc1ccc(Nc2nc(-c3ccoc3)nc3ccccc23)cc1,> 20 µM
18,COc1ccc(Oc2ncc3nc(-c4ccc(OC)cc4)c(=O)n(Cc4cccs4)c3n2)cc1,> 20 µM
19,COc1ccccc1CN1CCC2(CC1)CCN(C(=O)c1csnn1)CC2,> 20 µM
20,CN(C)c1ncc2nc(-c3ccc(F)cc3)c(=O)n(CCc3ccccc3)c2n1,> 20 µM

row,SMILES,Potency
1,COc1ncc2nc(-c3ccc(F)cc3)c(=O)n(CCc3ccccc3)c2n1,> 20 µM
2,Cc1noc(C)c1-c1cncnc1NC1CC1,> 20 µM
3,O=S(=O)(c1ccccc1)N1CCC[C@@]2(CCN(Cc3nccs3)C2)C1,> 20 µM
4,O=C(Nc1ccccc1)N1CC[C@@]2(CCCN(C(=O)c3cnccn3)C2)C1,> 20 µM
5,COc1ccccc1-c1cncnc1NCCc1cnc[nH]1,> 20 µM
6,FC(F)(F)c1ccccc1-c1cncnc1Nc1ccccc1,> 20 µM
7,CC(C)CN1CCCC2(CCN(C(=O)c3cc(C(F)(F)F)cc(C(F)(F)F)c3)CC2)C1,> 20 µM
8,COc1ccc(-n2c(=O)c(CCc3ccccc3)nc3cnc(OC)nc32)cc1,> 20 µM
9,O=C(c1cc(C(F)(F)F)cc(C(F)(F)F)c1)N1CCC2(CC1)CN(Cc1ccccc1)C2,> 20 µM
10,COc1ccc2[nH]cc(CCNc3ncncc3-c3ccc(C(=O)N(C)C)cc3)c2c1,> 20 µM
11,COc1ccccc1-c1cc(NCc2cccnc2)ncn1,> 20 µM
12,Cc1noc(C)c1-c1ccc2ncnc(NC3CC3)c2c1,> 20 µM
13,O=c1c(CCc2ccccc2)nc2cnc(Oc3ccccc3)nc2n1C[C@H]1CCCO1,> 20 µM
14,Cc1noc(C)c1-c1cncnc1NCc1ccccc1,> 20 µM
15,O=C(c1csnn1)N1CCC[C@@]2(CCN(Cc3nccs3)C2)C1,> 20 µM
16,O=c1c(-c2ccc(F)cc2)nc2cnc(N3CCOCC3)nc2n1C1CC1,> 20 µM
17,COc1ccccc1CNc1ccnc(-c2ccccc2CN(C)C)n1,> 20 µM
18,O=C(c1cc(C(F)(F)F)cc(C(F)(F)F)c1)N1CCC2(CCCN(Cc3nccs3)C2)CC1,> 20 µM
19,Cc1noc(C)c1C(=O)N1CCC2(CCN(Cc3ccc(C#N)cc3)CC2)CC1,> 20 µM
20,COc1ccc(-n2c(=O)c(-c3cccc(F)c3)nc3cncnc32)cc1,> 20 µM
